RMI-FANCM inh – RMI-FANCM interaction inhibition; 70,000 tested, 0.58% active; AID 1159607; Fluorescence polarization, RMI core complex with F-MM2 peptide; active compounds read low; FP signal (polarization) at 33 µM; in the data active = FP signal below about 40
The depositor's hits bear a star; ! = repeats disagree. Only a selection was taken, and hits are over-represented in it overall.

What do the screens show for `CN(C)C(=O)Oc1cccc([N+](=O)[O-])c1`?
RMI-FANCM inh: 58

Results for CC(C)=CC1C(C(=O)OCN2C(=O)C3=C(CCCC3)C2=O)C1(C)C (stereo not drawn) ?
RMI-FANCM inh: 55

Results for CC[C@@]1(O)C[C@H](O[C@H]2C[C@H](N(C)C)[C@H](O)[C@H](C)O2)c2c(cc3c(c2O)C(=O)c2c(O)cccc2C3=O)[C@H]1C(=O)OC ?
RMI-FANCM inh: 79

Results for CC1(C)S[C@@H]2[C@H](N)C(=O)N2[C@H]1C(=O)O ?
RMI-FANCM inh: 58

Results for CN(C)[C@@H]1C(=O)C(C(N)=O)=C(O)[C@@]2(O)C(=O)C3=C(O)c4c(O)cccc4[C@@](C)(O)[C@H]3[C@H](O)[C@@H]12 ?
RMI-FANCM inh: 62

What do the screens show for `COc1cc2c(cc1OC)[C@@H]1C(=O)c3ccc4c(c3O[C@@H]1CO2)CC(C(C)C)O4` (stereo partly drawn)?
RMI-FANCM inh: 55

How did Fc1ccc2nc(N3CCNCC3)sc2c1 do in these assays?
RMI-FANCM inh: 72

How did CC[C@@H](C(N)=O)N1CCCC1=O do in these assays?
RMI-FANCM inh: 26*

Results for CC1=NCCc2c1[nH]c1cc(O)ccc21 ?
RMI-FANCM inh: 64

Results for NCCc1cccc(O)c1 ?
RMI-FANCM inh: 19*

How did CC(=O)c1cccc(NC(=O)c2cccn(Cc3ccccc3C)c2=O)c1 do in these assays?
RMI-FANCM inh: 63

How did CC(C)(O)[C@@H]1[C@H]2OC(=O)[C@@H]1[C@]1(O)C[C@H]3O[C@]34C(=O)O[C@H]2[C@]14C do in these assays?
RMI-FANCM inh: 53

Results for CC(=O)O[C@@H]1CC[C@]2(C)C3CC[C@]4(C)C(=O)CCC4C3CC[C@H]2C1 (stereo partly drawn) ?
RMI-FANCM inh: 64

Results for CCN(CC)CCOC(=O)C(O)(c1ccccc1)c1ccccc1 ?
RMI-FANCM inh: 67

What do the screens show for `CC(Cc1ccc(O)cc1)NCC(O)c1cc(O)cc(O)c1` (stereo not drawn)?
RMI-FANCM inh: -13*!

Results for CC(C)=CCCC1(C)C=Cc2c(O)c3c(c(CC=C(C)C)c2O1)OC12C(=CC4CC1C(C)(C)OC2(C/C=C(/C)C(=O)O)C4=O)C3=O (stereo not drawn) ?
RMI-FANCM inh: 56

What do the screens show for `Cc1cccc(NC(=O)c2cccn(Cc3ccc(Br)cc3)c2=O)c1C`?
RMI-FANCM inh: 50

What do the screens show for `COc1cc2c(cc1-c1cc3cc4ccoc4cc3oc1=O)OCO2`?
RMI-FANCM inh: 75

What do the screens show for `CC(C)=CCCC1(C)C=Cc2c(O)c3c(c(CC=C(C)C)c2O1)OC12C(=CC4CC1C(C)(C)OC2(C/C=C(/C)C(=O)O)C4O)C3=O` (stereo not drawn)?
RMI-FANCM inh: 54

How did Cc1ccc2c(c1)C(O)(C(F)(F)F)C(=O)O2 (stereo not drawn) do in these assays?
RMI-FANCM inh: 62

What do the screens show for `O=C1C=CC(=O)c2c(O)cccc21`?
RMI-FANCM inh: -18*

What do the screens show for `COC(=O)c1ccccc1NC(=O)c1cccn(Cc2ccccc2F)c1=O`?
RMI-FANCM inh: 50

What do the screens show for `CC(=O)O[C@H]1C[C@H](O[C@H]2[C@@H](O)C[C@H](O[C@H]3[C@@H](O)C[C@H](O[C@H]4CC[C@@]5(C)C(CCC6C5C[C@@H](O)[C@]5(C)[C@@H](C7=CC(=O)OC7)CC[C@]65O)C4)O[C@@H]3C)O[C@@H]2C)O[C@H](C)[C@H]1O[C@@H]1O[C@H](CO)[C@@H](O)[C@H](O)[C@H]1O` (stereo partly drawn)?
RMI-FANCM inh: 53

Results for COC(=O)NC(=S)Nc1ccccc1NC(=S)NC(=O)OC ?
RMI-FANCM inh: 59

Results for O=C(CCCN1CCC2(CC1)C(=O)N(CCc1ccc(N=C=S)cc1)CN2c1ccccc1)c1ccc(F)cc1 ?
RMI-FANCM inh: 111

What do the screens show for `COC(=O)COc1ccc(Cl)cc1Cl`?
RMI-FANCM inh: 58

How did NC(=O)c1cc([N+](=O)[O-])cc([N+](=O)[O-])c1 do in these assays?
RMI-FANCM inh: 57

How did CC(C)(O)[C@@H]1[C@H]2OC(=O)[C@@H]1[C@]1(O)C[C@H]3O[C@]34C(=O)O[C@H]2[C@]14C (tested in a mixture with another compound) do in these assays?
RMI-FANCM inh: 30*

Results for CN(C)C(CN)c1ccccc1Cl (stereo not drawn) ?
RMI-FANCM inh: 69

How did CC(C)(C)NCC(O)c1cc(Cl)c(N)c(Cl)c1 (stereo not drawn) do in these assays?
RMI-FANCM inh: 4*!

What do the screens show for `CCN1C[C@]2(C)CC[C@H](OC)[C@@]34C1[C@]1(OCO[C@@]15C[C@H](OC)[C@H]1C[C@]3(O)[C@@H]5[C@H]1OC)[C@@H](OC(C)=O)[C@H]24`?
RMI-FANCM inh: 53

What do the screens show for `C[C@@H]1O[C@@H](O[C@H]2C[C@@H](O)[C@]3(CO)[C@H]4[C@H](O)C[C@]5(C)[C@@H](C6=CC(=O)OC6)CC[C@]5(O)[C@@H]4CC[C@]3(O)C2)[C@H](O)[C@H](O)[C@H]1O`?
RMI-FANCM inh: 53

Results for CCN(CC)C(=O)N[C@H]1C=C2c3cccc4[nH]cc(c34)C[C@H]2N(C)C1 ?
RMI-FANCM inh: 20*

Results for C=C(C)[C@H]1Cc2c(ccc3c2O[C@@H]2COc4cc(OC)c(OC)cc4[C@@H]2C3=O)O1 ?
RMI-FANCM inh: 56

What do the screens show for `Nc1ccc(N=Nc2ccccc2)cc1`?
RMI-FANCM inh: 60

Screens (PubChem BioAssay)
